# Source: PubChem BioAssay (NCI)
# This is part of a sample that, as a whole, favours compounds with a hit. Of some 83,000 tested, about 20% had one in any assay.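 48-hour exposure, single concentration, 96-well plates; percent growth endpoint where 0 means no net growth. Active: below 10.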 Active and inactive are the calls of the source.
# Tested on: OVCAR-5 ovarian
# Test: NCI-60 one-dose screen, 48 h (100 = growth as untreated, 0 = no growth, -100 = all killed)
# Conditions: 10 µM unless noted
# Experimental: Growth inhibition of the OVCAR-5 human tumor cell line is measured as a screen for anti-cancer activity. Cells are grown in 96 well plates and exposed to the test compound for 48 hours. Compounds are tested at a single concentration, which is 10^-5 M for most compounds. The reported endpoint is percent growth (GI% or GIPRCNT), where numbers from 0 - 100% represent growth inhibition, and numbers from -100% - 0 represent cell death. For example, a value of 40 represents 60% growth inhibition. A value of 0 means no net growth occurred over the course of the experiment. A value of -40 indicates 40% of cells at the beginning of the experiment died by the end of the experiment. A value of -100 means all cells are dead at the end of the experiment.
# NCI-60 Human Tumor Cell Lines Screen was performed using the standard one-dose NCI protocol, which is described in more detail at https://dtp.cancer.gov/discovery_development/nci-60/default.htm.
# Compounds with GIPRCNT values below 10 were considered active. Activity score was based on GIPRCNT using the following formula: […]
# Score is 0 for GIPRCNT values of 100 or above, 50 for GIPRCNT values of 0, and 100 for GIPRCNT values of -100.
row,SMILES,growth
1,COc1cc(-c2nn(-c3ccc(C(=O)O)cc3)cc2C(=O)O)ccc1O,110% (inactive)
2,Cc1cc(C)nc(SC2=C(Nc3ccc(C)c(Cl)c3)C(=O)N(Cc3ccccc3)C2=O)n1,103% [30 µM] (inactive)
3,c1ccc(-c2cc3n4c(-c5ccccc5)nn(-c5ccccc5)c4cnc-3n2)cc1,92.3% (inactive)
4,Nc1nc2ncc(CCNc3ccc(C(=O)O)cc3)nc2c(=O)[nH]1,103% (inactive)
5,O=C1c2cc3c(cc2-c2c1c1ccc(F)cc1c(=O)n2CCCNCCO)OCO3,-59.4% (active)
6,CCCCN1CCCn2c1nc1c2c(=O)n(CCC)c(=O)n1CCC,105% (inactive)
7,Cc1cc(N2CCCCCC2)nc(NC2CCCC(Nc3ccnc4cc(Cl)ccc34)C2)n1 (stereo not given),-24.8% (active)
8,CCOc1ccc(-n2nc(C(=O)Nc3cc(OC)c(OC)c(OC)c3)nc2-c2cc(OC)c(OC)c(OC)c2)cc1,102% (inactive)
9,COc1ccc(-c2nc3ccc(-c4nc5ccc(N6CCN(C)CC6)cc5[nH]4)cc3[nH]2)cc1OC,99.1% (inactive)
10,c1csc(C2=NN3C(C2)c2ccccc2OC3c2ccncc2)c1 (stereo not given),108% (inactive)
11,O=C1NC(=Nc2ccc(O)cc2)S/C1=C\c1cccc(Cl)c1,110% (inactive)
12,C=CC(=O)Nc1cccc(-c2nc(SC)nc(NCc3ccccc3)c2C#N)c1,85.4% (inactive)
13,COc1ccc(CN2c3ccccc3Sc3ccccc32)c(C(F)(F)F)c1,65.5% (inactive)
14,CC[C@@H](C(=O)[C@@H](C)[C@@H](O)[C@H](C)[C@@H]1O[C@@H]([C@@H](CC)C(=O)O)CC[C@@H]1C)[C@H]1OC2(C=C[C@@H](O)[C@]3(CC[C@@](C)([C@H]4CC[C@](O)(CC)[C@H](C)O4)O3)O2)[C@H](C)C[C@@H]1C (stereo not given in full),57.7% (inactive)
15,CCN1CCN(c2nc(NCCCNc3ccnc4cc(Cl)ccc34)c3ccccc3n2)CC1,55.1% (inactive)
16,O=c1ccccc(-c2ccc(-c3ccco3)cc2)c1O,54.9% (inactive)
17,COc1cc(-c2nc(C(=O)NCC(=O)NO)nn2-c2ccc(Cl)cc2)cc(OC)c1OC,93.3% (inactive)
18,O=S(=O)(Nc1ccc(I)cc1F)c1ccc(-c2cnc(C3CC3)o2)cc1,88.2% (inactive)
19,Cc1nc2ccccc2n1C(=O)C[C@@H]1NC(=S)NC1=O,85.6% (inactive)
20,O=C(Nc1ccccc1Cl)c1ccc(NC2=C(Cl)C(=O)N(C3CCCCC3)C2=O)cc1,109% [30 µM] (inactive)

row,SMILES,growth
1,C=CC(=O)Nc1cccc(Nc2nc(SC)nc(-c3cccc([N+](=O)[O-])c3)c2C#N)c1,71.8% (inactive)
2,COc1cccc(-c2nn(C(C)(C)C)cc2-c2ccnc(NCCCNS(=O)(=O)c3cccc4ccccc34)c2)c1,104% (inactive)
3,CN1CCN(c2ccc3nc(-c4ccc(OCCCCN5CCN(CCCCN6C(=O)c7cccc8cccc(c78)C6=O)CC5)cc4)[nH]c3c2)CC1,116% (inactive)
4,COc1ccc(/C=C/C(=O)c2cc(O)ccc2O)cc1,108% (inactive)
5,COc1ccc(C(=O)COc2cccc(/C=C3\CSc4ccccc4C3=O)c2)cc1,32.4% (inactive)
6,C(=N/Nc1ncc(-c2cc3cc(-c4ccccc4)ccc3o2)s1)/c1cccs1,93.9% (inactive)
7,COc1cc2c(cc1O)CC[C@@H]1[C@@H]2CC[C@]2(C)[C@@H](OCCCN(C)C)CC[C@@H]12,2.83% (active)
8,O=C1c2cccc3cccc(c23)C(=O)N1CCCCN1CCN(CCCCOc2ccc(-c3nc4ccc(N5CCOCC5)cc4[nH]3)cc2)CC1,109% (inactive)
9,Cc1nn(-c2ccc(F)cc2)c2ncnc(Nc3ccc(NC(=O)Nc4ccc(Cl)c(C(F)(F)F)c4)cc3)c12,70.8% (inactive)
10,CN1CCN=C1c1ccc(NC(=O)c2ccc(C(=O)Nc3ccc(C4=NCCN4C)cc3)cc2)cc1,87.5% (inactive)
11,NS(=O)(=O)c1ccc(CN=C2NC(=O)S/C2=C\c2ccc(Br)cc2)cc1,94.1% (inactive)
12,CCCCCC(=O)Oc1ccc(/C(=C(\C)c2ccc(OC)cc2)c2ccc(OCCN3CCCCC3)cc2)cc1,82.2% (inactive)
13,CCN(CC)c1ccc(-c2cc(-c3cc(OC)c(OC)c(OC)c3)nc(N3CCOCC3)c2C#N)cc1,5.94% (active)
14,CN1CCN(Cc2ccc(NC(=O)c3cncc(C#Cc4cncn5ccnc45)c3)cc2C(F)(F)F)CC1,48.4% (inactive)
15,C=C(C)[C@@H]1CC[C@]2(C(=O)OC)CC[C@]3(C)[C@H](CC[C@@H]4[C@@]5(C)C/C(=C/c6ccc(OC)cc6)C(=O)C(C)(C)[C@@H]5CC[C@]43C)[C@@H]12,93.4% (inactive)
16,Cc1cc2nc3[nH]c4ccccc4c3nc2cc1C,102% (inactive)
17,N#CN1CC[C@H](C(=O)Nc2cc3cc(C(N)=O)ccc3cn2)C1,5.15% (active)
18,O=C1/C(=C/N2N=C(c3ccc4ccccc4c3)CC2c2ccccc2O)SC(=S)N1c1cccnc1 (stereo not given),68.6% (inactive)
19,COc1cccc(-c2nc3sccn3c2-c2ccnc(NCCNS(=O)(=O)c3ccccc3)c2)c1,45.3% (inactive)
20,CC(O)CN1CC(O)=C(c2nc3ccccc3s2)C1=N (stereo not given),93.9% (inactive)
